Screens from PubChem BioAssay.
Most compounds without a hit are left out; they make up all but 1.2% or so of the library.
GALR2 blocker – GALR2 antagonists in receptor-expressing cells, primary screen; Galanin receptor type 2 (Homo sapiens), O43603; antagonist mode; inhibition, % at 4 µM; 140,000 compounds, 0.39% hits; AID 828, 2007; in the data active means inhibition above about 27%;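 further: cells stimulated with galanin 1-16 at roughly its EC80; 0% = agonist challenge control and 100% = basal control without agonist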
Target sequence (O43603 whole entry, looked up): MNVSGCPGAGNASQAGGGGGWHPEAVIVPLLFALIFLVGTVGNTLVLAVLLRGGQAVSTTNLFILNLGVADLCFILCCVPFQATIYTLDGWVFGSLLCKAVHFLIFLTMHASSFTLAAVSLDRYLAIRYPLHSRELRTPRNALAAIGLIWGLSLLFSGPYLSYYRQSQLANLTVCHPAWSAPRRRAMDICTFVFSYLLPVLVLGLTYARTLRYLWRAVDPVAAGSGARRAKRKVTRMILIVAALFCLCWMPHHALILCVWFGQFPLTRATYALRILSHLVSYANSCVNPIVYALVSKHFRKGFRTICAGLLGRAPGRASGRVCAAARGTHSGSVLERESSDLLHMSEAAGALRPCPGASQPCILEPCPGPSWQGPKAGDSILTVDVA
S1P2 ag – S1P2 receptor agonists, primary screen, cell-based. activation, % at 4.5 µM. AID 729, 2007. Sphingosine 1-phosphate receptor 2 (Homo sapiens), O95136. 97,000 compounds, 0.46% hits. S1P2-expressing cell line, agonist reporter read-out; in the data active means activation above about 16%;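 further: 0% = vehicle low control and 100% = maximal reference agonist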
GALR2 agonist – GALR2 receptor agonists, primary screen, cell-based. activation, % (concentration not given with the values). AID 803, 2007. GALR2-expressing cells, agonist activation read-out. 140,000 compounds, 0.48% hits; in the data active means activation above about 5%, passing the limit was not always enough;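 further: 0% = vehicle buffer wells and 100% = reference agonist at full effect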
S1P2 blocker – human S1P2 receptor antagonists, primary screen, cell-based | Sphingosine 1-phosphate receptor 2 (Homo sapiens), O95136 | cell-based S1P2 antagonist assay, inhibition at 5 uM | inhibition, % at 5 µM | 97,000 compounds, 0.21% hits | AID 736, 2007; in the data active means inhibition above about 45%;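 further: CRE beta-lactamase reporter cells expressing human S1P2 stimulated with S1P; 0% = agonist at EC80 alone and 100% = agonist plus reference antagonist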
* = called active by the depositor; / = no result shown.

SMILES	GALR2 blocker	S1P2 ag	GALR2 agonist	S1P2 blocker
Cc1cc(C)n(-c2nc(Nc3ccccc3C(F)(F)F)nc(-n3nc(C)cc3C)n2)n1	10	-7	-2	59*
Cc1nn(C)cc1C1C2=C(CC(C)(C)CC2=O)OC2=C1C(=O)CC(C)(C)C2	0	/	-1	/
Cc1cccc(NC(=O)c2ccc(COc3cccc4ccccc34)o2)n1	8	/	-1	/
CC(=O)NCCn1c(SCc2cc(=O)n3cc(Cl)ccc3n2)nc2ccccc2c1=O	3	22*	-2	-37
COc1cc2c(cc1OC)C1=C(C#N)CC/C(=N\S(=O)(=O)c3cccc(Cl)c3)N1CC2	5	49*	0	-41
COc1cc(CN(C2CCCCC2)S(=O)(=O)c2ccc(S(=O)(=O)N(C)C3CCCCC3)cc2)cc(OC)c1OC	16	/	-2	/
CCOC(=O)C1(C)NC(c2ccco2)C2C(=O)N(c3ccc(C)cc3)C(=O)C21 (configuration not stated)	2	-9	-2	1
O=C(Nc1ccc2c(c1)OCO2)c1cnn2cccnc12	19	-1	374*	14
C/C(N)=C(/C#N)C(=O)CSc1nc2ccccc2c(=O)n1CCCOC(C)C	-7	/	5.6*	/
CC(=O)c1ccc(NC(=O)c2ccn(C(=O)OCC(C)C)n2)cc1	12	/	0	/
CC(=O)Nc1cccc(/C(C)=N\NC(=O)c2ccc(Cn3nc([N+](=O)[O-])c(Cl)c3C)o2)c1	8	/	-1	/
CCc1ccc(NC(=O)c2c(Cl)nc(C)c(Cl)c2C)cc1	2	/	0	/
CC(C)OCC1CC(CC(=O)NC(=S)Nc2cccc([N+](=O)[O-])c2)C(=O)O1 (configuration not stated)	-3	47*	-1	-2
CC1(C)CC(CC(=O)NC(=S)Nc2ccc([N+](=O)[O-])cc2)C(=O)O1 (configuration not stated)	10	-8	-2	13
Cc1cc(-n2c(=O)c(C#N)cc3c(=O)n4ccccc4nc32)no1	-37	/	31*	/
Cc1ccc(C2=Nc3ccccc3NC(C)(c3ccc(C)o3)C2)o1 (configuration not stated)	11	-1	-2	15
CCn1ccc(C(=O)NC2=C(C#N)CCC2)n1	5	-6	0	9
Cn1cnnc1SCc1ccc(-c2ccc(Br)cc2)o1	5	-7	0	18
O=C(Nc1ccc(N2CCN(C(=O)c3ccco3)CC2)c(Cl)c1)c1cc2ccccc2o1	16	-9	-3	65*
Cc1nc(SCC(=O)Nc2ccc3c(c2)OCCO3)c2oc3ccccc3c2n1	-12	19*	0	-30
COc1ccccc1CCn1c(N)c(C#N)c2nc3ccccc3nc21	-20	16*	2	-31
CC(O)(CS(=O)(=O)Cc1ccccc1)C(=O)Nc1ccc(C(F)(F)F)cc1 (configuration not stated)	-14	-4	-1	-14
OCCN(CCO)c1ncnc2c1oc1ccc(Br)cc12	-15	20*	-1	-52
Cc1cc(C)n2nc(Cc3ccccc3)nc2n1	-10	2	-1	-11
CCN(CC)c1ccc2cc(S(=O)(=O)c3ccc(C)cc3)c(=O)oc2c1	3	/	6.0*	/
SMILES	GALR2 blocker	S1P2 ag	GALR2 agonist	S1P2 blocker
Cc1ccc(/C=C2\C(=O)Nc3ccccc32)o1	1	/	-1	/
COc1cccc(-c2nnc3n2N=C(c2cc(OC)ccc2OC)CS3)c1	2	10	-1	-21
CCOC(=O)Cc1c(C)c2ccc(N(CC)CC)cc2oc1=O	-4	20*	19*	-6
Cc1cc(C(F)(F)F)nn1CC(=O)NNC(=S)Nc1cccc(Cl)c1	-11	-2	-1	-6
COc1ccccc1C1CN(c2ccc(F)cc2F)N=C1c1cccs1 (configuration not stated)	-13	17*	37*	-33
CC(C)(C)Nc1nc(N2CCCC2)nc(N2CCCC2)n1	4	-7	-1	47*
Cc1cc(-n2c(C)cc(C(=O)CSc3ncnc4ccccc34)c2C)no1	21	-5	-2	60*
Nn1c(SCc2cccc(C(F)(F)F)c2)nnc1-c1ccco1	-16	-11	-2	2
COc1ccccc1-c1nc2cc3ccccc3cc2nc1-c1ccccc1	-7	/	-1	/
CCc1ccc(C(=O)CN2C(=O)NC(C)(CCc3ccccc3)C2=O)cc1 (configuration not stated)	3	/	-1	/
CCCOc1ccc(C2C(C(=O)OC)=CN(CCOC)C=C2C(=O)OC)cc1	-13	17*	6.9*	-18
COC(=O)CN1CCN(C(c2ccccc2)c2ccccc2)CC1	3	-15	0	-2
Cn1c(=O)[nH]c(=O)c2[nH]c(N(Cc3ccccc3)Cc3ccccc3)nc21	-21	5	1	56*
COc1ccc2nc(Nc3nc4cc5c(cc4s3)OCO5)sc2c1	-6	/	6.8*	/
CN(C(=O)COC(=O)CCc1c[nH]c2ccccc12)C(c1ccccc1)c1ccccc1	-2	/	0	/
N#Cc1cc2c(nc1SCC(=O)N1CCCCC1)CCCC2	0	32*	1	17
Cc1ccc(-c2cc(C(F)F)nc(NCc3cccnc3)n2)cc1	-6	-7	5.0*	-12
COc1cc(S(=O)(=O)N2CCN=C2c2ccccc2)ccc1F	2	27*	-2	2
O=C1/C(=C/c2ccco2)CCc2ccccc21	-4	/	0	/
CCCC(=O)Nc1sc(C)c(C)c1C(=O)Nc1cccc(C)c1	-14	-3	-2	16
CCN(CC)c1ccc2c(Cl)c(Br)c(=O)oc2c1	76*	-18	0	103*
COc1ccccc1C1C(C(C)=O)=C(C)N=c2s/c(=C\c3cc(OC)c(OC)c(OC)c3)c(=O)n21 (configuration not stated)	2	17*	4	-39
COc1ccc(N(CC(=O)N/N=C/c2ccc(-c3ccc([N+](=O)[O-])cc3)o2)S(=O)(=O)c2ccc(C)cc2)cc1Cl	7	-11	-1	50*
Clc1ccc(-c2nnc(CNC3CC3)o2)cc1	8	/	-1	/
O=C(O)CCS(=O)(=O)c1nc(-c2cccs2)cc(C(F)(F)F)n1	3	-2	-2	12
SMILES	GALR2 blocker	S1P2 ag	GALR2 agonist	S1P2 blocker
CCOC(=O)N1CCC(Nc2c(-c3ccccc3)c(=O)c2=O)CC1	1	-2	-1	-12
Cc1cc(C)cc(NC(=S)NCCN2CCOCC2)c1	3	-2	-1	11
CON/C=C(\C=Nc1ccc(Cl)cc1)c1ncc(C(F)(F)F)cc1Cl	-2	-5	-2	47*
CCc1cccc(C)c1NC(=O)CCCC(=O)O	-16	-2	-2	-12
N#CCSc1nc2cc(C(=O)N3CCCC3)ccc2c(=O)n1Cc1ccccc1	-4	0	1	-3
O=c1ccn(-c2cccc(C(F)(F)F)c2)nc1-c1ccn(-c2cccc(Cl)c2)n1	-3	28*	-1	-24
O=c1cc(-c2c(F)c(F)c(F)c(F)c2F)oc2c(F)c(F)c(F)c(F)c12	69*	/	-1	/
Nc1nnnn1/N=C/C(Br)=C/c1ccccc1	30*	-8	-1	47*
